Measurements published in PubChem BioAssay (NCI).
About 79,000 compounds went through this panel and 15% of them were active in at least one assay; those are over-represented in the sample as a whole. Unmarked numbers belong to inactive results. Calls of active or inactive are those of the source. Cut-off read from the data, not from the text of the source: active = growth inhibition above about 70%; inactive = the rest.

Legend:
[1] = NCI Yeast Anticancer Drug Screen. Data for the rad52 strain (AID 147);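 note: 0% = growth of vehicle-treated control cultures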; details: S. cerevisiae rad52 mutant growth inhibition, active compounds read high
How it was run: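 Measured: yeast growth inhibition. System: strain with a defined DNA damage repair alteration. Reference: vehicle-treated control cultures.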

[2] = NCI Yeast Anticancer Drug Screen. Data for the wt1 strain (AID 149);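 note: 0% = growth of vehicle-treated wt1 cultures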; details: S. cerevisiae wt1 strain (SPY 50644) growth inhibition, active compounds read high
How it was run: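 Compounds are added to wt1 yeast cultures. Growth is then measured. Inhibition is expressed relative to vehicle-treated controls.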

[3] = NCI Yeast Anticancer Drug Screen. Data for the rad50EPP+ strain (AID 151);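 note: 0% = growth of vehicle-treated control cultures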; details: S. cerevisiae rad50 mutant strain, active compounds read high
How it was run: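 One strain with a rad50 alteration (rad50EPP+) was compound-treated, its growth then compared to that of vehicle controls.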

[4] = NCI Yeast Anticancer Drug Screen. Data for the mgt1 strain (AID 153); details: S. cerevisiae mgt1 mutant growth inhibition, active compounds read high
How it was run: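 After exposure of the mgt1 yeast mutant to compound, growth was measured and reported as inhibition compared with vehicle controls.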

[5] = NCI Yeast Anticancer Drug Screen. Data for the rad50 strain (AID 155);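 note: 0% = growth of vehicle-only cultures of the same strain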; details: S. cerevisiae rad50 strain growth inhibition, active compounds read high
How it was run: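 Inhibition values express reduced yeast growth in compound-treated cultures relative to vehicle-treated controls.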

[6] = NCI Yeast Anticancer Drug Screen. Data for the mec2-1 strain (AID 157); details: S. cerevisiae mec2-1 strain, active compounds read high
How it was run: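 Test agents were screened against the mec2-1 yeast strain, with defined DNA repair or cell cycle alteration. Growth was scored as inhibition against vehicle-only controls.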

[7] = NCI Yeast Anticancer Drug Screen. Data for the rad14 strain (AID 159);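 note: 0% = growth of vehicle-treated control cultures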; details: S. cerevisiae rad14 strain growth inhibition, active compounds read high
How it was run: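 A mutant yeast strain defective in DNA damage repair is treated with compound; inhibition of its growth is scored against untreated, vehicle-exposed cultures.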

[8] = NCI Yeast Anticancer Drug Screen. Data for the sgs1 mgt1 strain (AID 161);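 note: 0% = growth of cultures given vehicle only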; details: S. cerevisiae sgs1 mgt1 strain, active compounds read high
How it was run: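 Genetically altered yeast, compound exposure, growth inhibition relative to vehicle.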

[9] = NCI Yeast Anticancer Drug Screen. Data for the CLN2oe strain (AID 163);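 note: 0% = growth of vehicle-only control cultures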; details: S. cerevisiae CLN2oe strain, active compounds read high
How it was run: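 Here, growth inhibition in a cell-cycle-altered yeast strain after compound exposure was quantified against vehicle control growth.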

[10] = NCI Yeast Anticancer Drug Screen. Data for the cln2 rad14 strain (AID 165);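 note: 0% = growth equal to vehicle treated cultures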; details: S. cerevisiae cln2 rad14 strain, active compounds read high
How it was run: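 Growth of compound-exposed yeast (cln2 rad14 genotype) measured and expressed as inhibition relative to vehicle.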

[11] = NCI Yeast Anticancer Drug Screen. Data for the bub3 strain (AID 167); details: S. cerevisiae bub3 mutant strain, active compounds read high
How it was run: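 Steps: expose the mutant yeast strain to compound; grow alongside vehicle-treated cultures; measure growth; express inhibition against the vehicle cultures.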

[12] = NCI Yeast Anticancer Drug Screen. Data for the wt2 strain (AID 169);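 note: 0% = growth of vehicle-treated yeast cultures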; details: S. cerevisiae wt2 strain growth inhibition, active compounds read high
How it was run: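 Genetically defined yeast strains from a DNA-repair/cell-cycle panel were used. Compound-exposed yeast growth was measured, and the inhibition was calculated relative to vehicle treatment.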

[13] = NCI Yeast Anticancer Drug Screen. Data for the mlh1 strain (AID 171);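 note: 0% = growth of vehicle-treated control cultures of the same strain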; details: S. cerevisiae mlh1 strain growth inhibition, active compounds read high
How it was run: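 Here the genetically defined yeast mutant is grown with each compound, and the extent to which its growth falls below that of vehicle-exposed cells is reported.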

[14] = NCI Yeast Anticancer Drug Screen. Data for the sgs1 strain (AID 173);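 note: 0% = growth of vehicle-only control cultures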; details: S. cerevisiae sgs1 mutant, active compounds read high
How it was run: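 Relative growth inhibition, referenced to vehicle, was determined in a yeast strain with a defined alteration affecting DNA damage repair or cell cycle control after compound exposure.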

[15] = NCI Yeast Anticancer Drug Screen. Data for the mlh1 rad18 strain (AID 175); details: S. cerevisiae mlh1 rad18 strain growth inhibition, active compounds read high
How it was run: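 In this whole-cell yeast screen, a strain with altered DNA damage repair is challenged with compound, and its growth is measured against matched vehicle-treated controls.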

[16] = NCI Yeast Anticancer Drug Screen. Data for the rad18 strain (AID 177); details: S. cerevisiae rad18 mutant growth inhibition, active compounds read high
How it was run: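 Screen uses a yeast strain with a defined lesion in DNA damage repair; compound effect is read as loss of growth compared to untreated vehicle cultures.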

[17] = at 5.0 µM (retest, dose inferred, filed as 0.5)
[18] = at 50.0 µM (retest, dose inferred, filed as 5.0)

**Q.** Which results are given for `COc1ccc(/C=C/c2sc3ccccc3[n+]2CCCCI)cc1OC`?
**A.** growth inhibition ([1]; at 1.2 µM): -8%; growth inhibition ([1]; at 3.7 µM): 1%; growth inhibition ([1]; at 11.0 µM): -2%; growth inhibition ([1]; at 33.0 µM): 55%; growth inhibition ([1]; at 100.0 µM): 94% (active); growth inhibition ([2]; at 1.2 µM): -84%; growth inhibition ([2]; at 3.7 µM): -3%; growth inhibition ([2]; at 11.0 µM): -6%; growth inhibition ([2]; at 33.0 µM): 33%; growth inhibition ([2]; at 100.0 µM): 89% (active); growth inhibition ([3]; at 1.2 µM): -5%; growth inhibition ([3]; at 3.7 µM): -2%; growth inhibition ([3]; at 11.0 µM): -4%; growth inhibition ([3]; at 33.0 µM): 0%; growth inhibition ([3]; at 100.0 µM): -3%; growth inhibition ([4]; at 1.2 µM): 0%; growth inhibition ([4]; at 3.7 µM): -1%; growth inhibition ([4]; at 11.0 µM): -4%; growth inhibition ([4]; at 33.0 µM): 76% (active); growth inhibition ([4]; at 100.0 µM): 98% (active); growth inhibition ([5]; at 1.2 µM): -2%; growth inhibition ([5]; at 3.7 µM): -3%; growth inhibition [5, 17]: -11%; growth inhibition ([5]; at 11.0 µM): -7%; growth inhibition ([5]; at 33.0 µM): 48%; growth inhibition [5, 18]: 20%; growth inhibition ([5]; at 50.0 µM): 74.9% (active); growth inhibition ([5]; at 100.0 µM): 93% (active); growth inhibition ([6]; at 1.2 µM): -6%; growth inhibition ([6]; at 3.7 µM): -6%; growth inhibition [6, 17]: -16%; growth inhibition ([6]; at 11.0 µM): -11%; growth inhibition ([6]; at 33.0 µM): 64%; growth inhibition [6, 18]: 56%; growth inhibition ([6]; at 50.0 µM): 81.4% (active); growth inhibition ([6]; at 100.0 µM): 95% (active); growth inhibition ([7]; at 1.2 µM): -2%; growth inhibition ([7]; at 3.7 µM): -3%; growth inhibition ([7]; at 11.0 µM): -7%; growth inhibition ([7]; at 33.0 µM): 84% (active); growth inhibition ([7]; at 100.0 µM): 98% (active); growth inhibition [8, 17]: -9%; growth inhibition [8, 18]: 29%; growth inhibition ([8]; at 50.0 µM): 95.2% (active); growth inhibition ([9]; at 1.2 µM): -7%; growth inhibition ([9]; at 3.7 µM): -7%; growth inhibition ([9]; at 11.0 µM): -8%; growth inhibition ([9]; at 33.0 µM): -10%; growth inhibition ([9]; at 100.0 µM): 68%; growth inhibition [10, 17]: 36%; growth inhibition [10, 18]: 54%; growth inhibition ([10]; at 50.0 µM): 29.6%; growth inhibition ([11]; at 1.2 µM): -4%; growth inhibition ([11]; at 3.7 µM): -8%; growth inhibition [11, 17]: 0%; growth inhibition ([11]; at 11.0 µM): -2%; growth inhibition ([11]; at 33.0 µM): 1%; growth inhibition [11, 18]: 97% (active); growth inhibition ([11]; at 50.0 µM): 91.8% (active); growth inhibition ([11]; at 100.0 µM): 85% (active); growth inhibition ([12]; at 1.2 µM): -3%; growth inhibition ([12]; at 3.7 µM): -3%; growth inhibition ([12]; at 11.0 µM): -6%; growth inhibition ([12]; at 33.0 µM): 26%; growth inhibition ([12]; at 100.0 µM): 97% (active); growth inhibition ([13]; at 1.2 µM): -2%; growth inhibition ([13]; at 3.7 µM): -4%; growth inhibition ([13]; at 11.0 µM): -6%; growth inhibition ([13]; at 33.0 µM): 66%; growth inhibition ([13]; at 100.0 µM): 97% (active); growth inhibition ([14]; at 1.2 µM): 1%; growth inhibition ([14]; at 3.7 µM): 4%; growth inhibition ([14]; at 11.0 µM): -2%; growth inhibition ([14]; at 33.0 µM): 84% (active); growth inhibition ([14]; at 100.0 µM): 97% (active); growth inhibition [15, 17]: -9%; growth inhibition [15, 18]: 46%; growth inhibition ([15]; at 50.0 µM): 95.6% (active); growth inhibition ([16]; at 1.2 µM): -3%; growth inhibition ([16]; at 3.7 µM): 0%; growth inhibition ([16]; at 11.0 µM): 9%; growth inhibition ([16]; at 33.0 µM): 86% (active); growth inhibition ([16]; at 100.0 µM): 96% (active)
